Screening results from PubChem BioAssay.
The list is not random: actives were taken first. Their share in the collection is about 8.3%.
FMDV inh – High Throughput Screening for Foot and Mouth Disease Virus Antivirals; FMDV antiviral cell-based qHTS; Potency, µM (series often up to 57.9 µM), actives largely listed as inhibitors; 410,000 compounds, 1.2% hits; calls by dose curve; tested in HEK293T cells; further: read-out not given here; nearly all actives have a fitted effect of over 45% in size
HCV inhibitor – qHTS Assay for Inhibitors of Hepatitis C Virus (HCV) | 340,000 compounds, 3.4% hits | AID 651820, 2012 | Potency, µM (series often up to 41.8 µM), usual class: inhibitors | Huh7.5.1 HCVcc-Cre infection, luciferase reporter, 44 h
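HCVcc-Cre virus at an moi near 0.5 was added right after compound to cells cultured 4 h from seeding (1,000 cells/well). Luciferase activity was determined 44 h later, 15 min after substrate addition at RT.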
HCMV antiviral – qHTS Assay for inhibitors of the human cytomegalovirus (HCMV); HFF cells, HCMV-luciferase reporter, 72 h; stronger effect = lower value; activity change, negative = inhibition, % at 57.5 µM; 410,000 compounds, 4.5% hits; in the data active means activity change below about -60%; inconclusive means no clear call, values can overlap the other calls; inactive means above about -39%
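Inhibition of viral replication was scored as loss of reporter luminescence in HFFs infected with HCMV-luciferase (MOI 1 PFU/cell) for 72 h; compounds tested at 2 doses, normalized to buffer and Salinomycin controls.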
Giardia FBPA inh – qHTS Assay for Inhibitors of Fructose-1,6-bisphosphate Aldolase from Giardia Lamblia | A8B2U2 | purified Giardia FBPA | Potency, µM (doses to about 59.6 µM), hits mostly inhibitors | 290,000 compounds, 0.71% hits | AID 2451, 2010; further: nearly all actives have a fitted effect of over 55% in size
Target sequence (A8B2U2 whole entry, looked up): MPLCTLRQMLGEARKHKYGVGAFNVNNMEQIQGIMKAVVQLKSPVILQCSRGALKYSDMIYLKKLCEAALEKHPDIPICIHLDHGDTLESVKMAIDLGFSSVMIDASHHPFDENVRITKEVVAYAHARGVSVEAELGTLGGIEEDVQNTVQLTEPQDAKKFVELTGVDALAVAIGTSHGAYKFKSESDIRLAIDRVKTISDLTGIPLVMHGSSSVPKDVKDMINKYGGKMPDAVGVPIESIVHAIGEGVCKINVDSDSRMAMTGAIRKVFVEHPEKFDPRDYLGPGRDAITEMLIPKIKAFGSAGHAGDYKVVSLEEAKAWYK
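40 nM FBPA preincubated 10 min at RT with compound (up to 57.5 uM final), then substrate plus GAPDH/TPI/NAD/arsenate coupling and diaphorase/resazurin added. Fluorescence read after 20 min at RT, 525/598 nm.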
MARV entry inh – qHTS for inhibitors of binding or entry into cells for Marburg Virus; Marburg virus pseudotyped entry inhibition, cell reporter; Potency, µM (highest dose often 37.8 µM), actives largely listed as inhibitors; 300,000 compounds, 1.8% hits; calls by dose curve; tested in HEK293 cells
Lassa entry inh – qHTS for Inhibitors of binding or entry into cells for Lassa Virus | Lassa virus pseudotype entry inhibition, cell reporter | 300,000 compounds, 1.2% hits | Potency, µM (titrated, usually from 37.9 µM), actives largely listed as inhibitors; calls by dose curve; tested in HEK293 cells; further: nearly all actives have a fitted effect of over 50% in size
Numbers stand for hits; . = inactive; ? = inconclusive; / = not tested or not shown. Unless noted, the call rests on the fitted dose curve; in most records, active means well fitted curve in the direction sought with a large enough effect; inconclusive means small, poorly fitted or top-dose-only effect, or another doubt; inactive means no such curve, though single readings can be large; an effect the other way counts as inactive or inconclusive.

SMILES | FMDV inh | HCV inhibitor | HCMV antiviral | Giardia FBPA inh | MARV entry inh | Lassa entry inh
Cc1cc(NCCCCCCCNc2cc(C)nc3cc([N+](=O)[O-])ccc23)c2ccc([N+](=O)[O-])cc2n1 | . | 10µM | . | / | ? | ?
C/C(=N\NC(=O)c1ccc(-c2ccccc2)cc1)c1cccc(N)c1 | . | ? | . | . | . | ?
Cc1ccc(Nc2ccc3cc(S(=O)(=O)N4CCC(C)CC4)ccc3n2)c(Cl)c1 | . | / | . | / | / | .
O=C(Cc1c[nH]c2ccccc12)Nc1nnc(C2CC2)s1 | . | . | -80 | . | ? | 3.5µM
CC(C)c1nc(N2CCN(C(=O)c3ccccc3)CC2)c(C#N)c2c1COC(C)(C)C2 | . | ? | . | . | 12µM | ?
CC(=O)Nc1ccc(NC(=O)COC(=O)c2c(C)nn(-c3ccccc3)c2C)cc1 | . | ? | . | . | . | ?
Cc1cc(C(=O)COC(=O)c2ccc(N)c([N+](=O)[O-])c2)c(C)n1-c1ccc2c(c1)OCO2 | . | 2µM | -73.5 | . | . | .
c1ccc(/N=C2\N=C(Nc3ccccn3)c3ccccc32)nc1 | . | ? | -99 | / | ? | ?
O=C(Cc1cccs1)NC1CC(=O)N(c2cccc(F)c2)C1 (centres undefined) | . | / | . | / | / | .
COc1ccc(C2=C(Nc3ccc(C)c(C)c3)c3ccccc3C2=O)cc1 | . | / | . | / | . | .
Cc1ccc(C)c(NC(=O)c2nc(Cl)ccc2Cl)c1 | . | . | . | . | / | /
CCc1ccccc1NC(=S)NCCSc1ccc(Cl)cc1 | . | . | -88 | . | ? | ?
CCOC(=O)CSc1cccc2cccnc12 | ? | 6.31µM | -87.0 | . | ? | .
CC(C)N(C(=O)[C@H]1C[C@H](CC(=O)NCC23CC4CC(CC(C4)C2)C3)C(=O)N2CCc3c([nH]c4ccc(Cl)cc34)[C@]12C)C(C)C | ? | 15.8µM | . | / | / | /
COc1ccc(CN(C2CCCC2)S(=O)(=O)c2cc(Br)ccc2Br)c(OC)c1 | / | / | . | / | ? | /
O=C(NC1CCCCC1)C(c1cccnc1)N(C(=O)CCl)c1cccc(Cl)c1 (centres undefined) | 7.9µM | 0.89µM | -104 | . | ? | ?
O=C(Nc1ccc(N2CCCCC2)c(Cl)c1)c1ccc(N2CCOCC2)c([N+](=O)[O-])c1 | / | ? | -80 | . | ? | ?
CCc1c(C(=O)NCCc2cccc(C)c2)[nH]c(C)c1C(C)=O | . | . | . | . | ? | 3.5µM
CC(=O)c1ccc(NC(=O)CC2Oc3ccc(C)cc3NC2=O)cc1 (centres undefined) | . | / | . | / | . | /
Cc1ccc(Cn2ncc3c(NCCN(C)C)ncnc32)cc1 | . | . | . | . | / | /
COc1cc(OC)c(OC)cc1CNC(=O)c1cc(S(=O)(=O)N(C)c2ccccc2OC)ccc1C | 28.2µM | ? | . | / | / | /
CC1=C(C(=O)Nc2ccc(C)cc2C)C(c2ccccc2F)n2nc(SCC(=O)c3ccc(C)cc3)nc2N1 (centres undefined) | . | / | . | / | / | .
COc1ccc(OC)c(S(=O)(=O)NCCCn2ccnc2)c1 | . | . | . | . | / | /
CCSc1nc2ccccc2n1C(=O)/C=C/c1ccc(OC)c(OC)c1 | 20µM | ? | -100.3 | . | ? | 6.31µM
CN1C(=O)C2(c3ccccc31)N(C)CC(c1ccccc1)C21SC(=S)N(Cc2ccco2)C1=O (centres undefined) | . | 10µM | -62.0 | . | ? | ?
SMILES | FMDV inh | HCV inhibitor | HCMV antiviral | Giardia FBPA inh | MARV entry inh | Lassa entry inh
CC[C@H](C)[C@H](NC(=O)CNC(=O)[C@H](CCCNC(=N)N)NC(=O)CNC(=O)[C@@H](NC(=O)[C@H](Cc1ccc(O)cc1)NC(=O)[C@H](Cc1c[nH]c2ccccc12)NC(=O)[C@H](C)NC(=O)[C@@H]1CCCN1C(=O)[C@H](CC(N)=O)NC(=O)[C@@H](NC(=O)[C@H](CC(=O)O)NC(=O)[C@@H]1CCCN1C(=O)[C@@H](N)[C@@H](C)O)[C@@H](C)CC)[C@@H](C)O)C(=O)N[C@@H](CCCNC(=N)N)C(=O)N1CCC[C@H]1C(=O)N[C@H](C(=O)NCC(=O)N[C@@H](CCCNC(=N)N)C(=O)N[C@@H](Cc1ccccc1)C(N)=O)C(C)C | / | / | / | . | / | /
CCOC(=O)c1cnc2c(ccc3ccccc32)c1NCCO | . | 11.2µM | . | . | ? | .
COc1cccc(/C=N/NC(=O)CSc2cccc3cccnc23)c1 | ? | ? | -91.6 | ? | / | /
Cc1ccc([N+](=O)[O-])cc1N/C=C/C(=O)c1ccco1 | / | 6.3µM | . | . | ? | 12µM
COc1cc(=O)n2c(c1C(=O)N(C)Cc1nonc1C)CCN(Cc1c(F)cccc1F)CC2 | . | / | / | / | / | /
O=C(Nc1ccncc1)c1ccc(Cl)c(S(=O)(=O)N2CCc3ccccc32)c1 | ? | 10µM | -69 | / | ? | 7.9µM
CCc1ccc(NC(=S)Nc2cccc3cnccc23)cc1 | . | 10µM | . | ? | ? | ?
COC(=O)CNC(=O)/C=C/c1cc(Br)ccc1OC | . | ? | . | . | ? | .
Fc1ccc([C@@H]2CCNC[C@H]2COc2ccc3c(c2)OCO3)cc1 | ? | ? | ? | . | 16.4µM | ?
O=C1CCN(CCc2ccccc2)CCN1C(CSc1ccc(Br)cc1)Cc1ccccc1 (centres undefined) | / | / | / | . | / | /
CC1(C)O[C@H]2[C@@H](O1)[C@@H](C(=O)Nc1cc(F)ccc1F)O[C@@H]1OC(C)(C)O[C@@H]12 | . | / | -88.9 | / | . | .
COC(=O)N[C@@H](CCc1ccccc1)/C(C(=O)OC)=C(\C)NCc1ccccc1 | / | / | / | . | / | /
O=C(C[n+]1cc(-c2ccc(F)cc2)n2c1CCC2)N1c2ccccc2Sc2ccccc21 | . | . | . | . | . | .
COc1cccc(CN(C)C(=O)CNC(=O)c2sc3ccccc3c2Cl)c1OC | 39.8µM | ? | . | / | . | ?
COc1ccc(C2=NNC(=Nc3cc(S(=O)(=O)N(C)C)ccc3C)SC2)c(OC)c1 | ? | 12.6µM | -97.5 | . | / | /
Cc1cccc(/C=C/c2nc3ccccc3c(=O)[nH]2)c1 | . | . | . | . | ? | 3.5µM
O=C(COC(=O)c1ccc2[nH]c3c(c2c1)CCCC3)Nc1ccccc1 | . | 13µM | . | . | . | ?
COc1ccc(-n2c(C)cc(C(=O)Cn3nnc4ccccc4c3=O)c2C)cc1 | . | ? | ? | . | . | .
CC1(C)C[C@](C)(C(=O)c2ccccc2)C=C1c1ccccc1 | / | / | / | . | / | /
CCSc1nnc(NC(=O)c2nc(S(=O)(=O)Cc3ccc(F)cc3)ncc2Cl)s1 | 8.9µM | ? | -102 | / | . | ?
COc1ccc(OC)c(CN2C[C@H](Sc3ccc(F)cc3)C[C@H]2C(=O)N(C)C)c1 | . | / | / | / | / | /
CCCCc1ccc(NC(=S)NCc2cccnc2)cc1 | . | ? | -77 | . | . | .
O=C(CN1C(=O)c2ccccc2S1(=O)=O)c1ccccc1 | ? | . | -65 | . | ? | 4µM
COc1ccc(NC(=O)/C(Cl)=C(/Cl)S(=O)(=O)Cc2ccccc2)cn1 | 20µM | 3.5µM | -105 | . | ? | 22µM
Cc1ccc(OCCN2CCCC2)cc1 | . | ? | . | ? | / | /
CCc1nc2ccc(C(=O)NCc3ccc(OC)c(OC)c3)cc2nc1CC | . | / | . | / | / | .
Cc1ccc(C)c(NC(=O)c2nc(S(=O)(=O)Cc3ccc(F)cc3)ncc2Cl)c1 | 28µM | / | -100 | / | . | ?
